Assay results published in PubChem BioAssay AID1578 (Sanford-Burnham Center for Chemical Genomics, 2009).
Among all 290,000 compounds or so, about 3,000 (1%) were called active. Cut-off read from the data, not from the text of the source: active = inhibition mostly above about 36% (no sharp cut-off); inactive = mostly below about 34%. The full list was thinned out, with actives kept by preference.

experiment: inhibition of NOD1-driven NF-kB reporter – cell-based, luminescence, uHTS, primary screen (AID 1578); settings: NOD1-driven NF-kB luciferase reporter cells, at 4 µM, hits give high values;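 note: HEK-293T reporter cells stimulated with the NOD1 agonist gamma-tri-DAP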

SMILES | inhibition
CC1CCc2c(c3ccccc3n2C(=O)CCl)C1 (centres undefined) | 74.2% (active)
Cc1nc(-c2ccc(C(=O)Nc3cccc(Br)c3)cc2)cs1 | 47.3% (active)
COC(=O)N/N=C/c1ccc([N+](=O)[O-])s1 | -14.7% (inactive)
CCCOc1cccc(C2C(C(=O)c3ccco3)=C(O)C(=O)N2c2nnc(C)s2)c1 (centres undefined) | -7.8% (inactive)
CC1(C)CC(=O)c2sc(NC(=O)c3ccccc3)nc2C1 | -45.6% (inactive)
CN(C)S(=O)(=O)c1cccc(NC(=S)N/N=C/c2ccc(O)c(O)c2O)c1 | 56.3% (active)
Cc1c(/C=N/NC(=O)c2cccnc2)c2ccccc2n1Cc1ccccc1 | 38.8% (active)
O=C(Nc1ccc([N+](=O)[O-])cn1)c1ccc2c(c1)OCO2 | -49.4% (inactive)
CCn1c(SCC(=O)N/N=C(\C)c2ccncc2)nnc1-c1ccc(C)cc1 | -7.3% (inactive)
COc1ccc(OC)c(S(=O)(=O)N2CCN3CCCC3C2)c1 (centres undefined) | -16.6% (inactive)
CCOC(=O)N1CCN(c2cc(=O)n(Cc3ccc(F)cc3)c(=O)[nH]2)CC1 | -37.3% (inactive)
O=[N+]([O-])c1ccc(N=NN(CCO)CCO)cc1 | 6.1% (inactive)
Cc1cccc(-n2ncc3c(N4CCCC4)ncnc32)c1 | -40.5% (inactive)
Cc1cccc(N(CC(=O)NC2CCCCC2)C(=O)CCCC(=O)Nc2ccccn2)c1 | -26.2% (inactive)
Clc1ccc(-n2nnc(-c3cccnc3)n2)cc1Cl | -12.2% (inactive)
CN(C)c1nc2n(c(=O)n1)CCS2 | -11.7% (inactive)
CC(=O)c1c2c3c(c(Br)ccc3n(C)c1=O)C(=O)c1ccccc1-2 | -3.8% (inactive)
COC(=O)c1sc(=S)n(Cc2ccccc2)c1C | 5% (inactive)
CCOC(=O)CSc1nnc(Cn2c(=O)sc3ccccc32)n1-c1ccccc1C | 5.4% (inactive)
COc1ccccc1C(=O)Nc1ccc2c(c1)CCCN2C(=O)c1cccs1 | -18.3% (inactive)
Cc1csc(NC(=O)CSc2nnc3ncccn23)n1 | -6.2% (inactive)
Cc1ccc(N2CCN(C(=O)c3cccs3)CC2)cc1C | 1.8% (inactive)
CCC(C)[C@H](NC(=O)Nc1ccccc1F)C(=O)O (some centres undefined) | -12.6% (inactive)
CCOC(=O)N1CCN(C(=S)Nc2ccc3nc(N4CCN(CC)CC4)cc(C)c3c2)CC1 | -21% (inactive)

SMILES | inhibition
Cc1nc(-c2nc(-c3c(C(=O)NN)noc3C)cs2)cs1 | -35.9% (inactive)
CCCCNC(=O)CCn1c(=O)c2ccccc2n(CC(=O)N2CC(C)CC(C)C2)c1=O (centres undefined) | 21.3% (inactive)
COc1ccc(/C=C/c2cc(C(F)(F)F)[nH]c(=O)n2)cc1OC | 44.3% (inactive)
O=C(NCc1cccs1)c1cnc2ccccn2c1=O | -8.1% (inactive)
O=C(Nc1ccc([N+](=O)[O-])cc1)c1nc[nH]c1C(=O)NC1CCCCC1 | 80.7% (active)
Cc1cccc(CS(=O)(=O)c2ncc(Cl)c(C(=O)NCc3ccccc3)n2)c1 | 34.5% (inactive)
N#C/C(=C\c1cccc([N+](=O)[O-])c1)C(=O)NCC1CCCO1 (centres undefined) | -21% (inactive)
COc1cc(NC(=O)CSc2nnc(-c3cc(C)on3)o2)cc(OC)c1 | 9.9% (inactive)
O=c1c(Cc2ccccc2)c(O)ccn1C1CCCCCCC1 | -38.2% (inactive)
N#C/C(=C\c1cccc([N+](=O)[O-])c1)c1nnc2n1CCCCC2 | 9% (inactive)
CCCCC(=O)Nc1ncc([N+](=O)[O-])s1 | -10.8% (inactive)
COc1ccc(-c2nc3ccccc3s2)cc1 | -35.3% (inactive)
CCOC(=O)C1CCN(S(=O)(=O)c2ccc3c(c2)CCN3C(C)=O)CC1 | 6.1% (inactive)
CS(=O)(=O)c1cnc(-c2ccccc2)nc1-c1ccccc1Cl | 23.1% (inactive)
CC(=O)Nc1ccc(S(=O)(=O)N2CCCC2C(=O)Nc2ccc3c(c2)OCCO3)cc1 (centres undefined) | -17.3% (inactive)
Cc1sc2nc(SCC(=O)N(C)Cc3ccccc3)n(-c3ccccc3)c(=O)c2c1C | 3.3% (inactive)
Cc1nn(Cc2ccccc2)c(C)c1NC(=O)c1cc2nc(-c3ccco3)cc(C(F)(F)F)n2n1 | -2% (inactive)
OC1CCCN(CC(O)c2ccccc2)C1 (centres undefined) | -32.3% (inactive)
O=C(Nc1ccc2c(c1)OCO2)Nc1ccc2c(c1)OCO2 | -34.2% (inactive)
COc1ccc(NC(=O)c2ccc(-c3csc(C)n3)cc2)cc1 | -5.5% (inactive)
CCCc1[nH][nH]c(=O)c1C(c1ccc(Cl)cc1)C(C#N)C#N (centres undefined) | 3.7% (inactive)
Cc1cccc(NC(=O)Cc2c(F)cccc2Cl)n1 | -46.6% (inactive)
Oc1ccc(N=Nc2ccc3c(c2)OCO3)c2ccccc12 | 109% (active)
O=C(O)c1ccc(-c2ccc(-c3ccccc3)cc2)s1 | 93.5% (active)

SMILES | inhibition
COc1ccccc1N/C(N)=N/c1nc(CSc2ccc(C)cc2)cc(=O)[nH]1 | 53% (active)
CCC(SC1=NCCS1)C(=O)Nc1nnc(-c2ccccc2OC)s1 (centres undefined) | -17.6% (inactive)
COCCn1c(C)cc(C(=O)CSc2nnc(C)s2)c1C | 77.8% (active)
CCC(CCC(=O)Nc1nncs1)C(=O)O (centres undefined) | 0.6% (inactive)
Cc1ccc(/C=C2\SC(=S)N(CCC(=O)NNC(=O)c3ccccc3O)C2=O)cc1 | -24.7% (inactive)
CCOC(=O)C1(CC)NC(c2ccc(OC)c(OC)c2)C2C(=O)N(c3cccc(C(C)=O)c3)C(=O)C21 (centres undefined) | -2.3% (inactive)
Cc1cc(C)c(C)c(S(=O)(=O)N2CCCCC2C(=O)O)c1C (centres undefined) | 0.3% (inactive)
COC(=O)c1cc2sc(Cl)cc2n1CC(=O)Nc1cccc(SC)c1 | 1.3% (inactive)
Nc1nc(SCC(=O)Nc2ncc(C(F)(F)F)cc2Cl)n[nH]1 | 65.2% (active)
Cc1noc(C(=O)NCc2ccco2)c1Cl | -14.8% (inactive)
O=C1N(c2ccccc2)C[C@@H]2C[C@@H](c3cccc4c3OCO4)N3CCC[C@@]123 | -27.6% (inactive)
CCOc1ccc2nc(SCC#N)c(C#N)cc2c1 | 68.2% (active)
O=C(CSc1cccc2cccnc12)N/N=C/c1ccncc1 | -32.7% (inactive)
C=CCn1c(COc2ccccc2-c2ccccc2)nnc1SCC(=O)NC(=O)NCc1ccco1 | -0.2% (inactive)
COc1ccc(Cn2c3nc4ccccc4nc3c3c(=O)n(Cc4ccco4)c(C)nc32)cc1 | 110% (active)
COc1ccc(C(=O)NCCCc2nc3ccccc3n2Cc2ccccc2C)cc1OC | -9.4% (inactive)
Cc1ccc2cc3cc(C(=O)NC4CCCCC4)oc3nc2c1 | -36.4% (inactive)
CC(C)Cn1c(=O)c(C(=O)Nc2cnccn2)c(O)c2ccccc21 | 0.1% (inactive)
CC1CCc2nc3ccccc3c(C(=O)OCC(=O)N(C)C3CCS(=O)(=O)C3)c2C1 (centres undefined) | -19.9% (inactive)
COc1ccc(C2c3c(-c4ccccc4O)n[nH]c3C(=O)N2Cc2ccco2)cc1 (centres undefined) | -5.9% (inactive)
O=C(O)CC(C(=O)O)N1C(=O)/C(=C/C=C/c2ccco2)SC1=S (centres undefined) | -8.8% (inactive)
Cc1ccc(C(=O)NS(=O)(=O)c2ccc(C)cc2)cc1 | -2.7% (inactive)
CCOc1cc(/C=N/O)ccc1OCc1ccc([N+](=O)[O-])cc1 | -20.2% (inactive)
CC(C)(C)c1[nH]nc2c1C(c1ccncc1)C(C#N)=C(N)O2 (centres undefined) | -8.8% (inactive)

SMILES | inhibition
O=C(Cn1cnc2ccccc2c1=O)Nc1cccc(S(=O)(=O)N2CCCCC2)c1 | 3.7% (inactive)
CCN1CNC(=S)N(c2cccc(C)c2)C1 | -5.8% (inactive)
Cc1cc(=O)[nH]c(N/N=C/c2ccc(-c3ccc(F)cc3)o2)n1 | -56.3% (inactive)
CC(Sc1nnc(CC(=O)Nc2ccccc2F)n1C)C(=O)Nc1nccs1 (centres undefined) | -32.4% (inactive)
COc1cccc(C(C)NC(=S)NCc2ccc(F)cc2)c1 (centres undefined) | 20.3% (inactive)
CCOc1ccc2nc(SC3CC(=O)N(c4ccc(OC)cc4)C3=O)sc2c1 (centres undefined) | 15.3% (inactive)
CC(Sc1nc(-c2ccccc2)cc(C(F)(F)F)n1)C(=O)N1CCC(C(N)=O)CC1 (centres undefined) | 62.8% (active)
Cc1cc(OCC(=O)NCCN2CCOCC2)cc(C)c1Cl | 84.9% (active)
Cc1ccc(CCNC(=O)CN(C)S(=O)(=O)c2ccc3c(c2)n(C)c(=O)c(=O)n3C)cc1 | -2.1% (inactive)
O=c1c2ccccc2cnn1-c1ccc(Cl)nn1 | -19% (inactive)
COC(=O)c1ccc(COc2ccc(/C=C/C(=O)c3ccc(OC)c(CSCC(=O)O)c3)cc2OC)cc1 | 49.5% (active)
Cc1c(CCOC(=O)c2cccc([N+](=O)[O-])c2)sc[n+]1CC(=O)c1ccccc1 | -44.5% (inactive)
Cc1c(CCC(C)C)c(=O)n2c([nH]c3ccccc32)c1C#N | 91.2% (active)
CCCCOc1ccccc1/C=N/NC(=O)CC#N | -26.1% (inactive)
O=C(CCCNS(=O)(=O)c1cccc2nsnc12)NCc1ccc(Cl)cc1 | -12% (inactive)
O=C(c1ccc(S(=O)(=O)N2CCCC2)cc1)N(Cc1ccco1)C1CCS(=O)(=O)C1 (centres undefined) | -10.9% (inactive)
Cc1ccccc1NC(=O)C(=Cc1ccc(C(=O)O)cc1)C(=O)Nc1ccccc1C | 39.4% (active)
CCn1cc(CNC(=O)c2ccc(OC3CCN(Cc4ccccn4)CC3)cc2)cn1 | -0.8% (inactive)
COc1ccc2cnn(-c3ccc(OC(F)(F)F)cc3)c(=O)c2c1OC | -0.3% (inactive)
Cn1c(N2CCC(C(N)=O)CC2)nc2c1c(=O)n(Cc1ccc(Cl)cc1)c(=O)n2C | -1.5% (inactive)
COc1cccc(-c2cc(C(F)(F)F)nc(-n3cncn3)n2)c1 | 97.6% (active)
COc1ccc(Cc2n[nH]c(=S)n2Cc2ccccc2)cc1Cl | 44.7% (active)
